Laboratory results reported in PubChem BioAssay (EPA / NIEHS).
Results filed as inconclusive are left out. The source made the active and inactive calls. The calls were made as follows: active = hit-call score of the fitted dose curve at least 0.9, where 1 is the maximum; inconclusive = response in the unintended direction; inactive = score below 0.9.

molecular target: human Peroxisome Proliferator-activated Receptor alpha (PPARa), PPARA (gene 5465) (UniProt Q07869); assay: NVS_NR_hPPARa: NovaScreen (NVS) Nuclear Receptor Binding Assay for human Peroxisome Proliferator-activated Receptor alpha (PPARa) (AID 2283359);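 also: activity means loss of TR-FRET signal versus DMSO baseline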
Sequence (Q07869 whole entry, looked up): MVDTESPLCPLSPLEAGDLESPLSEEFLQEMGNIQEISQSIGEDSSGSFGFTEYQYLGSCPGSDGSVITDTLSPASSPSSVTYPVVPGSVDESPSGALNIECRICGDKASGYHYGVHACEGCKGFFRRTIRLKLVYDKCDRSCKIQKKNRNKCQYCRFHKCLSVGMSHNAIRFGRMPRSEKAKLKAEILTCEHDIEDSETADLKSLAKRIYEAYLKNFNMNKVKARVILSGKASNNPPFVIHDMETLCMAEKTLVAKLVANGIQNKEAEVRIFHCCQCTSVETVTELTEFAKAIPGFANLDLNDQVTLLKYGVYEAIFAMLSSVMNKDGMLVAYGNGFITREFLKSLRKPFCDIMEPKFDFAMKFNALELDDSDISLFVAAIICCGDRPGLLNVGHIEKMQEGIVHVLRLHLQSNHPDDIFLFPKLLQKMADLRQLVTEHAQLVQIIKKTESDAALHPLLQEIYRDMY
In short: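 Chemicals were first screened in duplicate at 25 uM, and active ones were retested across concentration series. Binding was monitored by TR-FRET one hour after dosing, with decreased signal against DMSO counted as activity.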

outcome, inactive:
O=C(Oc1ccccc1)c1cccc(C(=O)Oc2ccccc2)c1, Nc1nc(Cl)nc2c1ncn2[C@H]1C[C@H](O)[C@@H](CO)O1, CC(C)(C)c1ccccc1, CCCCOC(=O)CCCCC(=O)OCCCC, Oc1ccccc1O, CC(C)c1cccc(C(C)C)c1NC(=O)NS(=O)(=O)c1cc(C(C)(C)O)co1, CC(C)COC(=O)CCCCC(=O)OCC(C)C

molecular target: PGR (gene 5241) (UniProt P06401); assay: NVS_NR_hPR: NovaScreen (NVS) Nuclear Receptor Binding Assay for human Progestron Receptor (PR) (AID 2283360);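 also: active means loss of bound radioligand signal versus DMSO baseline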
Sequence (P06401 whole entry, looked up): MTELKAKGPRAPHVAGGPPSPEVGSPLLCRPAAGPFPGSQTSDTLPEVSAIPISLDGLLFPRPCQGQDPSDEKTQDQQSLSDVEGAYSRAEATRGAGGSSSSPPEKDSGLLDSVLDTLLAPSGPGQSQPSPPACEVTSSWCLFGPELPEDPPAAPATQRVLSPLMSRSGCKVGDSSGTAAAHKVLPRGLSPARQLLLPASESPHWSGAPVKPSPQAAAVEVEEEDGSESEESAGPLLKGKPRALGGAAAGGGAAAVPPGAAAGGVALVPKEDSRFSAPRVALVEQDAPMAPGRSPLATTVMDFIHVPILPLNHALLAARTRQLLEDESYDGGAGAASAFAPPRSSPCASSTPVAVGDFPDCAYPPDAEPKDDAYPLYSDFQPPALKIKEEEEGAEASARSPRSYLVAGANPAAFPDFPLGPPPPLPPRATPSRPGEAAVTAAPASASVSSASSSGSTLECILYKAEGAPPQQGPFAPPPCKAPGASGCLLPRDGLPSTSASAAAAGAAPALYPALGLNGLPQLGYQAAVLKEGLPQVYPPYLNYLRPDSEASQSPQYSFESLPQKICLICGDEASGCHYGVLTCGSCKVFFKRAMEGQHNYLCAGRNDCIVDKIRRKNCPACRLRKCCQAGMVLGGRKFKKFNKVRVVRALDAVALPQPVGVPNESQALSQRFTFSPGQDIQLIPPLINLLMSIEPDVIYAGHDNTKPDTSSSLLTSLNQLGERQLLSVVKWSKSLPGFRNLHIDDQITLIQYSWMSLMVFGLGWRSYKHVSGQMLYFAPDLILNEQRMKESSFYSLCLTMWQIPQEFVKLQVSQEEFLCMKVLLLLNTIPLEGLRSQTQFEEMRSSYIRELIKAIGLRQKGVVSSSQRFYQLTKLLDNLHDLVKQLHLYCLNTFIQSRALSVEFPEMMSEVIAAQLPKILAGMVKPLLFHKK
In short: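 Cell-free radioligand binding using receptor protein extracted from T47D cells, read by scintillation counting 18 hours after dosing. Loss of signal relative to DMSO baseline indicates displacement; primary screen single concentration 25 uM in duplicate, actives followed in concentration series.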

outcome, inactive:
O=C(O)c1cccnc1, CO[C@@H]1COCC[C@@H]1N[C@@H]1CC[C@@](C(=O)N2CCc3ncc(C(F)(F)F)cc3C2)(C(C)C)C1, CC(=O)O, CC(C)COC(=O)CCCCC(=O)OCC(C)C, OCC(O)CO
